# Records with an inconclusive call do not appear. The source made the active and inactive calls. Cut-off read from the data, not from the text of the source: active = toxicity enhancement factor above about 0.054; inconclusive = between about 0.00067 and that limit; inactive = weaker than that.
# Assay: MRP-overexpressing cell chemosensitization – dose response (AID 741)
# Conditions: MRP-overexpressing cells, viability with/without cytotoxic drug; slope difference: measured here: slope difference tox minus reversal, stronger effect = higher value; toxicity enhancement factor: stronger effect = higher value; viability: measured here: viability series, compound alone, at 10 µM, stronger effect = lower value
Structure (SMILES),slope difference,toxicity enhancement factor,viability
COC(=O)c1ccccc1NC(=O)c1cccs1,-0.205,-0.0023 (inactive),87.5%
O=C(Cc1cccs1)N1CCC(c2nc3c(nnn3Cc3ccccc3Cl)c(=O)[nH]2)CC1,-0.454,-0.0052 (inactive),82.5%
CC(C)Cc1ccc(C(C)C(=O)O)cc1 (stereo not given),-0.62,-0.0059 (inactive),93.7%
Cc1ccc(Cn2c(N3CCCCCC3)nc3c2c(=O)[nH]c(=O)n3C)cc1,-0.91,-0.0097 (inactive),88.2%
O=C1Nc2cc(C(=O)N3CCN(Cc4ccccc4)CC3)ccc2SC1N1CCOCC1 (stereo not given),-0.0531,-0.0007 (inactive),83.2%
COCC(C)OC(=O)C(C#N)c1nc2ccccc2nc1N1CCN(Cc2ccccc2)CC1 (stereo not given),-0.109,-0.0013 (inactive),89.3%
CN1C(C(=O)Nc2ccccn2)=C(O)c2ccccc2S1(=O)=O,-0.409,-0.0045 (inactive),92.3%
CCCN1C2=C(C(=O)CC(C)(C)C2)C(c2ccc(F)cc2)C2=C1c1ccccc1C2=O (stereo not given),3.28,0.126 (active),64.6%
Cc1cccc(OCc2nnc(SCC(=O)c3ccccc3)o2)c1,-0.739,-0.007 (inactive),97.4%
COC(=O)Nc1ccc(S(=O)(=O)N2c3ccccc3CCC2C)cc1 (stereo not given),-2.95,-0.0581 (inactive),20.1%
c1ccc2c(c1)nc1n2CN(Cc2ccc3c(c2)OCO3)CN1,-0.301,-0.0032 (inactive),85.8%
Cc1ccc(Cl)c(Nc2ccccc2C(=O)O)c1Cl,-0.97,-0.0098 (inactive),92.5%
CCOC(=O)/C(C#N)=C/c1cc(C)n(-c2ccc(C)cc2)c1C,-0.0151,-0.0003 (inactive),63.7%
CCCn1c(=O)[nH]c(=O)c2[nH]cnc21,-0.568,-0.0054 (inactive),101%
CCOc1nc2c(c(=O)n(C)c(=O)n2C)n1Cc1ccccc1Cl,-0.531,-0.0077 (inactive),71%
CCc1cccc2c3c([nH]c12)C(CC)(CC(=O)O)OCC3 (stereo not given),-0.174,-0.0019 (inactive),92.5%
Cn1c(=O)c2c(nc(NC3CCCCC3)n2CC(O)COc2ccccc2)n(C)c1=O (stereo not given),-0.557,-0.0085 (inactive),68.8%
CCN(C(=O)c1cn(C)c(=O)c2cc(OC)c(OC)cc12)c1cc(OC)ccc1OC,4.18,0.129 (active),77.9%

Structure (SMILES),slope difference,toxicity enhancement factor,viability
O=C(c1ccccc1)c1ccc2n1CCC2C(=O)O (stereo not given),-0.0977,-0.001 (inactive),106%
CCOc1ccccc1Nc1nc(N)nc(CN(C)C2CCCCC2)n1,-0.105,-0.0012 (inactive),92.2%
C=CCSc1nnc2n(CCc3ccccc3)c(=O)c3c4c(sc3n12)COC(C)(C)C4,3.35,0.116 (active),71%
Cc1nn(C)c(C)c1NC(=O)CSc1nc(C2CC2)nc2c1cnn2-c1ccccc1,-1.07,-0.0298 (inactive),27.3%
CCc1nc(SCC(=O)Nc2c(C)nn(C)c2C)c2cnn(-c3ccccc3)c2n1,-0.333,-0.0042 (inactive),79.1%
CCCc1cc(Nc2c(C)n(C)n(-c3ccccc3)c2=O)n2c(nc3ccccc32)c1C#N,4.27,0.0896 (active),97.6%
COC(=O)C(C)Sc1nnc2n(-c3cccc(C)c3)c(=O)c3c4c(sc3n12)CCCC4 (stereo not given),2.9,0.061 (active),85.9%
COc1ccc(C)cc1-n1c(N)c(C#N)c(C#N)c1-c1ccc(OC)c(OC)c1OC,2.33,0.077 (active),61.5%
CC(Cc1ccc(O)c(O)c1)C(C)Cc1ccc(O)c(O)c1 (stereo not given),-0.864,-0.009 (inactive),86.2%
COc1ccc(NC(=O)C2C3C=CC(C3)C2C(=O)NCc2ccccn2)c(OC)c1 (stereo not given),-1.73,-0.0167 (inactive),88.7%
O=C(COc1ccccc1)N1CCN(c2ncnc3c2cnn3-c2ccccc2)CC1,-0.402,-0.0084 (inactive),53.8%
COc1ccc(Cl)cc1C(=O)Nc1ccccc1N1CCN(C(=O)C(C)C)CC1,-0.352,-0.0048 (inactive),75.7%
COC(=O)Nc1ccc(S(=O)(=O)Nc2cccc3ccccc23)cc1,-0.0221,-0.0003 (inactive),77.7%
O=C1CCCC2=C1C(c1cccs1)n1nc(SCc3ccccc3F)nc1N2 (stereo not given),2.51,0.0631 (active),69.6%
c1ccc2c(N3CCOCC3)nc(-c3ccncc3)nc2c1,-1.84,-0.0239 (inactive),66.1%
CCCCCC(O)c1cccc(OCc2ccc3ccccc3n2)c1 (stereo not given),-0.009,-0.0001 (inactive),102%
CSc1cccc(NC(=O)C2CCN(S(C)(=O)=O)CC2)c1,-0.244,-0.0028 (inactive),94.7%
